Measured values from ChEMBL document CHEMBL1961873, “Compounds: GSK PKIS; Assays: Nanosyn kinase panel” (2012).

Columns and labels:
[1] = biological target: Serine/threonine-protein kinase 26 (Homo sapiens) (UniProt Q9P289); details: at 1 µM;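 note: mean inhibition of MST4 kinase activity, reported from the GSK PKIS inhibitor-set screening panel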
[2] = biological target: Serine/threonine-protein kinase PAK 1 (Homo sapiens) (UniProt Q13153); details: at 0.1 µM
[3] = biological target: Serine/threonine-protein kinase PAK 1 (Homo sapiens) (UniProt Q13153); details: at 1 µM
[4] = biological target: Serine/threonine-protein kinase PAK 2 (Homo sapiens) (UniProt Q13177); details: at 0.1 µM
[5] = biological target: Serine/threonine-protein kinase PAK 2 (Homo sapiens) (UniProt Q13177); details: at 1 µM
[6] = biological target: Serine/threonine-protein kinase PAK 3 (Homo sapiens) (UniProt O75914); details: at 0.1 µM
[7] = biological target: Serine/threonine-protein kinase PAK 3 (Homo sapiens) (UniProt O75914); details: at 1 µM
[8] = biological target: Serine/threonine-protein kinase PAK 5 (Homo sapiens) (UniProt Q9P286); details: at 0.1 µM
[9] = biological target: Serine/threonine-protein kinase PAK 5 (Homo sapiens) (UniProt Q9P286); details: at 1 µM
[10] = biological target: Serine/threonine-protein kinase PAK 6 (Homo sapiens) (UniProt Q9NQU5); details: at 0.1 µM
[11] = biological target: Serine/threonine-protein kinase PAK 6 (Homo sapiens) (UniProt Q9NQU5); details: at 1 µM
[12] = test system: Tyrosine-protein kinase ABL1 (Homo sapiens), P00519 [E255K]; details: at 0.1 µM
[13] = test system: Tyrosine-protein kinase ABL1 (Homo sapiens), P00519 [E255K]; details: at 1 µM
[14] = test system: Tyrosine-protein kinase ABL1 (Homo sapiens), P00519 [H396P]; details: at 0.1 µM
[15] = test system: Tyrosine-protein kinase ABL1 (Homo sapiens), P00519 [H396P]; details: at 1 µM
[16] = test system: Tyrosine-protein kinase ABL1 (Homo sapiens), P00519 [M351T]; details: at 0.1 µM
[17] = test system: Tyrosine-protein kinase ABL1 (Homo sapiens), P00519 [M351T]; details: at 1 µM
[18] = test system: Tyrosine-protein kinase ABL1 (Homo sapiens), P00519 [Q252H]; details: at 0.1 µM
[19] = test system: Tyrosine-protein kinase ABL1 (Homo sapiens), P00519 [Q252H]; details: at 1 µM
[20] = test system: Tyrosine-protein kinase ABL1 (Homo sapiens), P00519 [T315I]; details: at 0.1 µM

Sequence of Serine/threonine-protein kinase PAK 1 (Homo sapiens) (Q13153 whole entry): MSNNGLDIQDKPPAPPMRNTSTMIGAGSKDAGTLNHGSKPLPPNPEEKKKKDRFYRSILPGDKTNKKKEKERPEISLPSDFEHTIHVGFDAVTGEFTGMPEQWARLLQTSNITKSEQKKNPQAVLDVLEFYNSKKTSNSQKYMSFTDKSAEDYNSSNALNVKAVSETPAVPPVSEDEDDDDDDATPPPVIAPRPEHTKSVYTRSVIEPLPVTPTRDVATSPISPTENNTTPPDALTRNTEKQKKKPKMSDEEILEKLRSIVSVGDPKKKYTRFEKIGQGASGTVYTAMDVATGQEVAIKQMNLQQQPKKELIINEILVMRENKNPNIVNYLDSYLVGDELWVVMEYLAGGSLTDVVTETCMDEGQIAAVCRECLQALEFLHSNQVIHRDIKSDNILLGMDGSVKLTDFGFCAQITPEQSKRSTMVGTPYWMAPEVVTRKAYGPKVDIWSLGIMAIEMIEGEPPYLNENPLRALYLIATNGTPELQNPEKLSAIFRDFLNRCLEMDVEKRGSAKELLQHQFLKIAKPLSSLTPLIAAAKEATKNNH
Sequence of Serine/threonine-protein kinase PAK 5 (Homo sapiens) (Q9P286 whole entry, looked up): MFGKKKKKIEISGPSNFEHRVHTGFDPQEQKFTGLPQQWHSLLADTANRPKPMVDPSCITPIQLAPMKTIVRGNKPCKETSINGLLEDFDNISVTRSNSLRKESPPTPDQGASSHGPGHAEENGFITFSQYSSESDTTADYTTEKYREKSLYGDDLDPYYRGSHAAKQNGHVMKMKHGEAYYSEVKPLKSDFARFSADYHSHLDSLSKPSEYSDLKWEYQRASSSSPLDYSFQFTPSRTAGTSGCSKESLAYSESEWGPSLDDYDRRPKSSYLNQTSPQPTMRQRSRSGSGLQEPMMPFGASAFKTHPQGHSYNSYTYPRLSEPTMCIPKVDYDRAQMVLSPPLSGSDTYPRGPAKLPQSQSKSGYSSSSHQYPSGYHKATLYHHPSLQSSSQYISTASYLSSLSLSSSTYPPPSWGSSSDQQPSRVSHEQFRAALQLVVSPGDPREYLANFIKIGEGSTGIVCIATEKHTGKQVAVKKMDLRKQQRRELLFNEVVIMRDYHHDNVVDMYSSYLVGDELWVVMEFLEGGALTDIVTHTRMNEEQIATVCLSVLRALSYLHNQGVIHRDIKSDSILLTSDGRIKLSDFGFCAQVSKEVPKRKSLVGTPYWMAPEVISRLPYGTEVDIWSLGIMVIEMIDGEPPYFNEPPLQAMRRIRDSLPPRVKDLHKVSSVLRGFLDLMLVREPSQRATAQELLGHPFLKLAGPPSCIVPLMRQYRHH
Sequence of Serine/threonine-protein kinase PAK 2 (Homo sapiens) (Q13177 whole entry): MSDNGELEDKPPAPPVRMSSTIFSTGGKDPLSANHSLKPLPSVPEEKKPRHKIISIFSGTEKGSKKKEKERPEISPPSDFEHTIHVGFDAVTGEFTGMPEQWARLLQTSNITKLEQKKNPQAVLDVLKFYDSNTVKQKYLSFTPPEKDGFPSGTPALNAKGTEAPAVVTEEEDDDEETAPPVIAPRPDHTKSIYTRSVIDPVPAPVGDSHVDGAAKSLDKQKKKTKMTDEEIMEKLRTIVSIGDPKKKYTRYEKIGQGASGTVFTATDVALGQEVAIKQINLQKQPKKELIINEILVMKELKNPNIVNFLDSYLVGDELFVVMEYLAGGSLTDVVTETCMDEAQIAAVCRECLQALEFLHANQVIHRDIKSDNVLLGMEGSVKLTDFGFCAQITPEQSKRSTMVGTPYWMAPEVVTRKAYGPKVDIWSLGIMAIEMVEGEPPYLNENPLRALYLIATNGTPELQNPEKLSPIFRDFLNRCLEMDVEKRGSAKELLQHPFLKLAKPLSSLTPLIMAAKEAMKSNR
Sequence of Serine/threonine-protein kinase PAK 3 (Homo sapiens) (O75914 whole entry, looked up): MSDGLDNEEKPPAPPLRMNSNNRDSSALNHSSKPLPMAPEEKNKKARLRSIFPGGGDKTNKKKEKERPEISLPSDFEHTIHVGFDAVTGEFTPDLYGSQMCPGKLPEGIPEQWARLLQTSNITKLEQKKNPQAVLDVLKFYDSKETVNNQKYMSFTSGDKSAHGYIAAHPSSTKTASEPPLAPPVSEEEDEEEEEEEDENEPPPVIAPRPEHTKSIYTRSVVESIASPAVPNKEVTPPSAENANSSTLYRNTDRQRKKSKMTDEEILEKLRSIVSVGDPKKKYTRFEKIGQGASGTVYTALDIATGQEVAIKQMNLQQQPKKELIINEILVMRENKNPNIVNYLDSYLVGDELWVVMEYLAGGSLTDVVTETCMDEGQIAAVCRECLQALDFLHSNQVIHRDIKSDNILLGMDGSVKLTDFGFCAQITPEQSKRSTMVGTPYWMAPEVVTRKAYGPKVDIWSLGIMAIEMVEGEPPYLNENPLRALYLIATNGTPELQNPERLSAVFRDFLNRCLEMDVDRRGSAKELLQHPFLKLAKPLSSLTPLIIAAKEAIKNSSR
Sequence of Serine/threonine-protein kinase 26 (Homo sapiens) (Q9P289 2-416 limits assumed): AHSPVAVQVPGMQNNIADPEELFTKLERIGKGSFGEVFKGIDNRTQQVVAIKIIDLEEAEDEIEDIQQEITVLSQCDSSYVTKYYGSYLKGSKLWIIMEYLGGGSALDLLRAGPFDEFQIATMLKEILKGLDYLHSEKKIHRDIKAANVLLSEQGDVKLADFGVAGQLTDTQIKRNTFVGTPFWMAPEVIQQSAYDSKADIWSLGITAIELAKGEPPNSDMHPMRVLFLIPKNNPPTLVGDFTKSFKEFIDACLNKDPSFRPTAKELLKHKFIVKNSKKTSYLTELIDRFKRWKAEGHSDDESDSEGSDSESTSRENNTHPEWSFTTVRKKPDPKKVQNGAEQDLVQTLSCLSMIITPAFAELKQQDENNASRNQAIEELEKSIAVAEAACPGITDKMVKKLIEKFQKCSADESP
Sequence of Serine/threonine-protein kinase PAK 6 (Homo sapiens) (Q9NQU5 whole entry, looked up): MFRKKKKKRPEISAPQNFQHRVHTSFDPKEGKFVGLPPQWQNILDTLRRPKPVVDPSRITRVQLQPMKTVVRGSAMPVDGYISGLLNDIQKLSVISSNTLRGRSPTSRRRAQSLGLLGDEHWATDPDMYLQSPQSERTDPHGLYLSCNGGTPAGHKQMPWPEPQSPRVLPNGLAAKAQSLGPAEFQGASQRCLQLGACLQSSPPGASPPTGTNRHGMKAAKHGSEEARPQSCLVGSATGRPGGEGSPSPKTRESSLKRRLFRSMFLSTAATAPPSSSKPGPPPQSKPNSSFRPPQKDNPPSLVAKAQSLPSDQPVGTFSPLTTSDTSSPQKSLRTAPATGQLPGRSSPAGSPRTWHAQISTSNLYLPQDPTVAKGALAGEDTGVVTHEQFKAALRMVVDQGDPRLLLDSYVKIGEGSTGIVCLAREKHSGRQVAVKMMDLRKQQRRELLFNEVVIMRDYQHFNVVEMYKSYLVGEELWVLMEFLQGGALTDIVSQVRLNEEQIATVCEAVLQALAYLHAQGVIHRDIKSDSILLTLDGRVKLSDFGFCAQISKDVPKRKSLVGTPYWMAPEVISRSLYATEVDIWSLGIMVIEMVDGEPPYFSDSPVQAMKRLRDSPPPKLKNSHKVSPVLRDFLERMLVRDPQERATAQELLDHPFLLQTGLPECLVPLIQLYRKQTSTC

SMILES | inhibition [1] [%] | inhibition [2] [%] | inhibition [3] [%] | inhibition [4] [%] | inhibition [5] [%] | inhibition [6] [%] | inhibition [7] [%] | inhibition [8] [%] | inhibition [9] [%] | inhibition [10] [%] | inhibition [11] [%] | inhibition [12] [%] | inhibition [13] [%] | inhibition [14] [%] | inhibition [15] [%] | inhibition [16] [%] | inhibition [17] [%] | inhibition [18] [%] | inhibition [19] [%] | inhibition [20] [%]
CC(C)c1ccc2c(c1)NC(=O)/C2=N/Nc1ccc(S(N)(=O)=O)cc1 | 0.01 | -1.3 | 3.93 | -1.91 | -1.73 | -1.11 | 0.37 | -6.19 | -0.94 | -8.22 | -5.25 | 1.09 | 12 | 5.36 | 33.7 | 7.06 | 38 | 4.4 | 26.6 | 1.24
Cc1cc(Cl)cc2c1NC(=O)C2=NNc1ccc(S(N)(=O)=O)cc1 | -0.49 | 0.68 | 1.71 | 1.05 | 0.72 | 3.63 | 4.8 | -4.18 | -1.19 | 2.65 | -1.69 | 1.25 | 5.11 | 2.97 | 8.01 | -0.27 | 6.65 | 4.15 | 7.11 | 1.38
O=C1Nc2ccccc2/C1=C/Nc1ccc2[nH]c(=O)[nH]c2c1 | 2.72 | 10.5 | 7.51 | 0.87 | 1.53 | 7.05 | 5.03 | 5.25 | 3.2 | -6.58 | -6.29 | 7.84 | 15 | 7.55 | 23.4 | 4.2 | 24.6 | 8.42 | 26 | 4.38
Cc1ccc2c(-c3ccnc(Nc4ccc5c(c4)OCCO5)n3)c(-c3ccc(C(F)(F)F)cc3)nn2n1 | 0.53 | 0.57 | 2.13 | 0.68 | -0.11 | 2 | 0.74 | -9.67 | -4.92 | 7.58 | 10.7 | 2.27 | 3.32 | 2.14 | 3.45 | 0.52 | 3.13 | 1.51 | 4.16 | 0.69
Nc1nccc(C#Cc2cncnc2Nc2ccc(OCc3cccc(F)c3)c(Cl)c2)n1 | -8.32 | 6.18 | 3.97 | 1.6 | 2.31 | 0.29 | 3.37 | 3.29 | -3.56 | 5.51 | 1.07 | 3.67 | 3.58 | 3.32 | 2.76 | 1.11 | 0.59 | 2.18 | 0.52 | 2.46
COc1cc2ncn(-c3cc(OCc4ccccc4S(C)(=O)=O)c(C#N)s3)c2cc1OC | 0.22 | 6.88 | 5.61 | 0.99 | 2.17 | 4.63 | 5.52 | 3.87 | 4.97 | 4.22 | 9.78 | 9.96 | 46.7 | 12.2 | 49.5 | 9.97 | 49.6 | 10 | 43.9 | 6.41
COc1cc(Nc2nccc(-c3cnn4ncccc34)n2)cc(OC)c1 | 4.52 | -0.14 | 2.57 | -0.1 | 2.59 | 0.77 | 3.43 | -6.63 | 9.42 | -2.46 | -1.82 | 6.96 | 46 | 11.9 | 59.5 | 13.7 | 63.4 | 18 | 68.6 | 5.15
O=C1Nc2ccc(-c3cccnc3)cc2C1=Cc1cc(Br)c(O)c(Br)c1 | 36 | 6.15 | 6.31 | 2.5 | 2.17 | 4.09 | 4.77 | 0.53 | -0.35 | -0.06 | 7.69 | 3.78 | 8.72 | 3.44 | 7.14 | 4.37 | 6.55 | 2.79 | 7.71 | 2.69
CN(c1ccc(NC(=O)Nc2ccc(OC(F)(F)F)cc2)cc1)c1ccnc(Nc2cccc(S(N)(=O)=O)c2)n1 | -3.21 | 1.61 | -0.37 | 0.53 | -1.63 | 2.32 | 0.7 | -3.24 | 1.16 | -3.33 | -2 | 17.2 | 65.3 | 47.6 | 86.9 | 64.9 | 91.2 | 65.8 | 90.2 | 48.7
CN(C)c1cc2c(Nc3ccc4c(cnn4Cc4ccccc4)c3)ncnc2cn1 | -0.54 | 6.36 | 6.67 | 0.73 | 0.51 | 3.07 | 3.39 | -1.52 | -2.02 | 4.32 | -3.27 | 1.1 | 1.85 | 0.57 | 0.96 | -0.53 | 1.01 | 0.79 | 3.55 | -1.13
COc1cccc(-n2ncc3c(N/N=C/c4ccc(S(C)(=O)=O)cc4)ncnc32)c1 | 2.58 | 2.37 | 3.02 | -0.07 | -0.47 | 0.46 | 1.53 | 2.27 | 10.1 | -8.81 | 5.24 | 79 | 93.4 | 85.2 | 94.1 | 84.9 | 95.5 | 87.2 | 95 | 49.4
NS(=O)(=O)c1ccc(Nc2cc(-c3cccc(O)c3)n[nH]2)cc1 | -4.6 | 9.49 | 7.81 | 3.22 | 2.59 | 6.66 | 6.8 | 3.04 | -6.9 | -0.89 | -5.13 | 4.46 | 7.4 | 5.03 | 5.99 | 4.35 | 4.29 | 5.44 | 5.74 | 4.08
N#Cc1cccc(Nc2nccc(-c3cnn4ncccc34)n2)c1 | 3.34 | 8.03 | 7.42 | 1.67 | 3.52 | 3.6 | 5.22 | 0.7 | 12.7 | -4.74 | -4.67 | 7.52 | 33 | 13.6 | 51.8 | 16.2 | 60.8 | 15.2 | 57 | 8.12
[O-][S+]1CCN(Cc2ccc(-c3ccc4ncnc(Nc5ccc(OCc6ccccc6)c(Cl)c5)c4c3)o2)CC1 | 1.64 | 2.5 | 4.24 | 0.11 | 0.24 | 0.99 | 2.19 | 2.51 | 1.72 | -9.51 | -2.46 | 1.62 | 1.35 | 1.53 | 2.74 | 0.68 | 2.75 | 2.06 | 3.61 | 0.16
NS(=O)(=O)c1cccc(-c2cc3ccncc3cc2OCc2ccccc2)c1 | -3.77 | 7.59 | 6.92 | 3.01 | 2.6 | 4.78 | 7.31 | -0.43 | -0.51 | -0.02 | -4 | 1.9 | 4.18 | 4.37 | 9.55 | 3.86 | 8.19 | 3.13 | 6.44 | 3.3
NS(=O)(=O)c1ccc(N/N=C2\C(=O)Nc3ccc(Cl)cc32)cc1 | 13.4 | 3.14 | 5.51 | 0.72 | 1.37 | 3.71 | 5.15 | 4.18 | 3.28 | -3.69 | 7.73 | -0.63 | 5.98 | 3.92 | 12.9 | 1.55 | 12.6 | 2.4 | 9.91 | 0.91
COC(=O)Nc1nc2cc(Oc3ccc(NC(=O)Nc4cccc(Br)c4)cc3)ccc2[nH]1 | 9.97 | -0.8 | 6.23 | 0.73 | 0.39 | 2.85 | 2.59 | -1.29 | -0.7 | -5.52 | -4.46 | 4.52 | 5.09 | 16.4 | 35 | 42.6 | 54.6 | 39.7 | 57.8 | 30.1
FC(F)(F)c1ccc(-c2nn3ncccc3c2-c2ccnc(Nc3ccc4c(c3)OCCO4)n2)cc1 | 7.92 | 4.61 | 0.84 | 1.32 | 1.42 | 3.69 | 4.75 | 6.24 | 11.3 | 9.3 | 15.5 | -0.31 | 0.99 | 0.37 | 8.02 | 1.83 | 13.9 | 2.75 | 8.01 | 1.73
CCS(=O)(=O)c1ccc(OC)c(Nc2ncc(-c3cccc(OC)c3)o2)c1 | -4.12 | 2.01 | 5.71 | 2.79 | 1.98 | 3.24 | 2.36 | 6.72 | -1.57 | -4.37 | 2.64 | 34 | 81.1 | 41.6 | 85.4 | 43.2 | 86.1 | 46.6 | 86.5 | 6.23
CCCN1CCCC(c2ccc(Nc3nc(Nc4cc(F)ccc4C(N)=O)c4cc[nH]c4n3)c(OC)c2)C1 (stereo not given) | -1.5 | 7.38 | 9.12 | 2.49 | 3.33 | 4.64 | 5.56 | 1.21 | 6.67 | 2 | -5.69 | 3.9 | 5.75 | 5.07 | 4.96 | 1.54 | 5.35 | 4.96 | 7.24 | 4.52
N#Cc1c(NC(=O)c2ccccc2F)sc2c1CCCC2 | 1.28 | -3.89 | 1.46 | -2.11 | -1.55 | -2.48 | -1.16 | -5.99 | -0.86 | 2.44 | 3.35 | -0.62 | 1.08 | 0.3 | -1.4 | 0.7 | 0.57 | -0.76 | -0.72 | -0.91
COc1cc2ncnc(Nc3ccc(C)c(O)c3)c2cc1OC | -1.08 | 6.98 | 7.41 | 1.81 | 2.35 | 5.88 | 5.36 | 0.51 | 7.08 | -1.14 | 0.34 | 42.3 | 85.8 | 48.1 | 87.4 | 42.5 | 84.5 | 41.1 | 81.8 | 16.5
Cc1ccc(O)cc1Nc1ccnc2ccc(S(C)(=O)=O)cc12 | -0.56 | 9.27 | 13.3 | 2.82 | 2.56 | 5.79 | 6.05 | 1.8 | 8.34 | -3.21 | 4.09 | 94.4 | 95.8 | 94.8 | 96.4 | 90.6 | 94.3 | 93 | 96.3 | 3.68
c1ccc(Cc2nc3ccc(Nc4ncnc5ccccc45)cc3[nH]2)cc1 | -0.26 | 4.28 | 3.15 | 2.47 | 2.26 | 3.68 | 4.32 | 5.6 | 7.77 | -3.41 | 7.47 | 2.13 | 4.34 | 1.27 | 3.84 | 0.27 | 5.2 | 4.19 | 6.39 | 2.12
Cc1nc(-c2ccccc2)n2nc(NCCCN3CCOCC3)ncc12 | 0.4 | 2.24 | 6.68 | 0.56 | 0.27 | 1.98 | 4.33 | 1.91 | 1.28 | -9.04 | -7.1 | 0.22 | 2.36 | 2.5 | 4.26 | -1.13 | 0.73 | 3.04 | 3.3 | 2.3
OCc1ccc(-c2nc(-c3ccccn3)c(-c3ccc4c(c3)OCO4)[nH]2)cc1 | -2.75 | 3.25 | 7.25 | 2.61 | 2.79 | 4.79 | 5.17 | 1.77 | 0.71 | 3.79 | 5.51 | 4 | 3.72 | 2.95 | 3.25 | 1.06 | 2.45 | 3.06 | 3.19 | 1.99
